This excerpt belongs to a sample that is enriched for hits.
Shiga inhibitor – Shiga toxin inhibition; Vero cells, Shiga toxin protein synthesis inhibition reporter; inhibition, % at 38.7 µM; 9.2% of 290,000 active; in the data active = inhibition mostly above about 28%, no sharp cut-off; inactive = mostly below about 43%; also: 0% is about no effect
RE007 growth inh – less growth of the S. pombe RE007 Vpr strain. Potency, µM (top dose mostly 92.2 µM), without a hit: at the top dose activity change, negative = less growth, actives largely listed as inhibitors. S. pombe RE007 Vpr strain, BacTiter-Glo ATP luminescence, 24 h. 0.21% of 360,000 active. AID 651644; active = well fitted falling curve with a large enough effect; inconclusive = small, poorly fitted or top-dose-only effect; inactive = no such curve, though single readings can be large or run the other way; also: potency is read from the fitted curve at half-maximal effect; % is scaled to controls: 0 for no effect and ±100 for the full control effect; nearly all actives have a fitted effect of over 50% in size
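Fission yeast strain RE007, carrying one chromosomally integrated HIV-1 vpr copy, was seeded at OD 0.01 in PMG+AL medium with 23 nL pinned compound. After 24 h at 30 °C and 99% humidity, viability was read by BacTiter-Glo luminescence.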
CHX counter – counter-screen hit for Shiga toxin inhibitors, cycloheximide | cell reporter, cycloheximide protein synthesis inhibition counterscreen | max response, % | 12% of 300,000 active | AID 2314; in the data active = max response mostly above about 13%, no sharp cut-off; inactive = mostly below about 14%; also: read at 38.3 µM for the half of the compounds with a filed dose; 0% is about no effect
Giardia FBPA inh – Giardia lamblia aldolase inhibition; AID 2451; Potency, µM (highest dose often 59.6 µM), inactives show at the top dose activity, negative = inhibition, usual class: inhibitors; 0.71% of 290,000 active; purified Giardia FBPA; A8B2U2; also: potency is read from the fitted curve at half-maximal effect; % is scaled to controls: 0 for no effect and ±100 for the full control effect; nearly all actives have a fitted effect of over 55% in size
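Giardia FBPA (40 nM reagent) was preincubated 10 min at RT with compound (up to 57.5 uM final), then substrate plus GAPDH/TPI/NAD/arsenate coupling system with diaphorase/resazurin was added; resorufin fluorescence (525/598 nm) was read after 20 min.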
Tb PYK inh – T. brucei pyruvate kinase inhibition; Q57TT1; TbPYK enzyme, Kinase-Glo Plus ATP luminescence, 45 min; Potency, µM (titrated, usually from 76.8 µM), for inactives: at the highest dose activity, negative = inhibition, hits mostly inhibitors; 0.12% of 410,000 active; AID 624173; also: potency is read from the fitted curve at half-maximal effect; % is scaled to controls: 0 for no effect and ±100 for the full control effect; nearly all actives have a fitted effect of over 50% in size
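Readout: single end-point luminescence (Kinase-Glo Plus, 10 min). Reaction conditions were TbPYK/substrate plus 130 uM ADP, 45 min at RT, pH 7.2 TEA buffer. No-enzyme wells served as controls, and data were normalized before concentration-response fitting.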
LmPK inh – inhibitors of Leishmania mexicana pyruvate kinase; purified LmPK, Kinase-Glo ATP luminescence, 1 h; Q27686; 0.37% of 290,000 active; AID 1721; Potency, µM (series often up to 57.5 µM), without a hit: at the top dose activity change, negative = inhibition, actives largely listed as inhibitors; also: potency is read from the fitted curve at half-maximal effect; % is scaled to controls: 0 for no effect and ±100 for the full control effect
Target sequence (Q27686 whole entry, looked up): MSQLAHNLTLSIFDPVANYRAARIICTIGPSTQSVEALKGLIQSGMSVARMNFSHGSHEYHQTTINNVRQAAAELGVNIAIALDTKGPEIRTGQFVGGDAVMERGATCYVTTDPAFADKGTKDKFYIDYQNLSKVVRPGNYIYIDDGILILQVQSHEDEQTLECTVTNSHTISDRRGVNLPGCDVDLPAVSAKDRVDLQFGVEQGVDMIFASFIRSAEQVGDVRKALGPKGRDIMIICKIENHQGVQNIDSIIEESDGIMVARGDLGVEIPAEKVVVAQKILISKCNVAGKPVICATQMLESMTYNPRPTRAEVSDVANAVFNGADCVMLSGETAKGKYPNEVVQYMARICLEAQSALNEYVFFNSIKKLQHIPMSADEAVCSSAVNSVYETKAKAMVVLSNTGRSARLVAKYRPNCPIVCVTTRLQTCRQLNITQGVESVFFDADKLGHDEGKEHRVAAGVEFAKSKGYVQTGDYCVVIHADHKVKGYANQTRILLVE
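Kinase-Glo luminescence read after 1 h RT reaction of 0.1 nM LmPK with 0.5 mM PEP and 0.1 mM ADP. Activity scaled between uninhibited and enzyme-free controls.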
Numbers without * were called inactive. Unless noted, calls follow the shape of the dose curve; as a rule, active = well fitted curve in the direction sought with a large enough effect; inconclusive = small, poorly fitted or top-dose-only effect, or another doubt; inactive = no such curve, though single readings can be large; an effect the other way counts as inactive or inconclusive.

`O=Cc1ccc(OCc2nnc(-c3ccccc3Br)o2)cc1` gave Shiga inhibitor 57.4*, RE007 growth inh 15.1%, CHX counter 21.2, Giardia FBPA inh 2.1%, Tb PYK inh -1.6% and LmPK inh 4.1%.
CCCc1cc(=O)n2[nH]c(-c3ccccc3)cc2n1 was read as Shiga inhibitor 69.7*, RE007 growth inh 16.8%, CHX counter 29.8, Giardia FBPA inh -21.6%, Tb PYK inh -1.8% and LmPK inh -4.7%.
Screening COC(=O)c1ccc(C#Cc2ccccc2)o1 returned Shiga inhibitor 30.9, RE007 growth inh 4.3%, CHX counter 55.8*, Giardia FBPA inh -0.2%, Tb PYK inh 2.8% and LmPK inh 2.2%.
For C=CCN(CC=C)CCOc1ccc(OC(C)C)cc1 the results were Shiga inhibitor 83.8*, RE007 growth inh -10.5%, CHX counter 17.8*, Giardia FBPA inh inconclusive, Tb PYK inh 16.8% and LmPK inh -6.0%.
For CC1CN(C(=O)c2ccc(COc3ccc4ccccc4c3)o2)CC(C)O1 (stereo not given) the results were Shiga inhibitor 57.2*, RE007 growth inh -10.5%, CHX counter 27.3*, Giardia FBPA inh -19.7%, Tb PYK inh 0.2% and LmPK inh 2.4%.
`COc1cccc(C(=O)c2ccncc2C(=O)O)c1OC` gave RE007 growth inh 9.2% and Tb PYK inh -6.3%.
`CNc1nc(NC)c2cn[nH]c2n1` gave RE007 growth inh 12.4% and Tb PYK inh 0.9%.
For Cc1ccc2nc(-c3ccc(NC(=O)COCC(=O)O)cc3)sc2c1 the results were Shiga inhibitor 49.8*, RE007 growth inh 4.4%, CHX counter 55.9*, Giardia FBPA inh 29.8%, Tb PYK inh -27.5% and LmPK inh -0.5%.
COc1cccc(C(=O)N(C)CC(=O)Nc2ccc(F)c(F)c2F)c1 was read as Shiga inhibitor -7.0, RE007 growth inh 2.3%, CHX counter -5.9, Giardia FBPA inh -1.7%, Tb PYK inh 2.1% and LmPK inh 2.3%.
`Cc1cccc(C(=O)NC(C(=O)Nc2nc(-c3ccccn3)cs2)C(C)C)c1` (stereo not given) gave Shiga inhibitor 5.1, RE007 growth inh -3.4%, CHX counter -0.9, Giardia FBPA inh -11.6%, Tb PYK inh 7.8% and LmPK inh 0.2%.
Screening C/C(=N\Nc1ccccc1)c1cccc(N)c1 returned Shiga inhibitor 39.9, RE007 growth inh 10.8%, CHX counter 23.2*, Giardia FBPA inh -13.4%, Tb PYK inh -8.3% and LmPK inh -0.7%.
For O=C(NC(=S)NNC(=O)c1ccco1)c1ccc(F)cc1 the results were Shiga inhibitor active, RE007 growth inh -28.9%, CHX counter 24.0*, Giardia FBPA inh 16.7%, Tb PYK inh inconclusive and LmPK inh 0.7%.
`O=C(Nc1ccc(Cl)cc1)Nc1nnc(SCc2ccccc2)s1` gave Shiga inhibitor 23.3, RE007 growth inh -8.6%, CHX counter 6.3, Giardia FBPA inh 2.8%, Tb PYK inh -1.3% and LmPK inh 1.6%.
c1ccc(CCc2nn3c(C4COc5ccccc5O4)nnc3s2)cc1 (stereo not given) was read as Shiga inhibitor 35.2*, RE007 growth inh 5.0%, CHX counter 24.3*, Giardia FBPA inh 10.1%, Tb PYK inh inconclusive and LmPK inh 3.6%.
Cc1ccccc1-c1cc(C(=O)Nc2nc3c(s2)CCCC3)c2ccccc2n1 was read as Shiga inhibitor 42.9, RE007 growth inh -3.3%, CHX counter 11.5, Giardia FBPA inh -1.8%, Tb PYK inh -9.3% and LmPK inh -3.6%.
`CCCCOc1ccc(C2c3c(-c4ccccc4O)n[nH]c3C(=O)N2Cc2ccncc2)cc1OC` (stereo not given) gave Tb PYK inh -9.4%.
For CC(C)OCCCNC(=O)C(=O)Nc1c2c(nn1-c1ccccc1)CS(=O)(=O)C2 the results were Tb PYK inh 0.9%.
Screening O=C(C1CC(c2ccccc2O)=NO1)N1CCCCC1 (stereo not given) returned Shiga inhibitor 132.8*, RE007 growth inh -12.3%, CHX counter 48.2*, Giardia FBPA inh -2.8%, Tb PYK inh 3.7% and LmPK inh -4.3%.
CCOc1ccc(/C=N/NC(=O)c2ccncc2)cc1OC was read as RE007 growth inh 13.7% and Tb PYK inh -1.8%.
`COc1cccc(/C=N/NC(=O)c2ccoc2C)c1` gave Shiga inhibitor 57.2*, RE007 growth inh -11.2%, CHX counter 42.3*, Giardia FBPA inh -4.7%, Tb PYK inh -9.7% and LmPK inh 12.6µM*.
Screening CCc1ccc(NC(=O)c2cccnc2)cc1 returned Shiga inhibitor 72.9*, RE007 growth inh -1.7%, CHX counter 32.2*, Giardia FBPA inh -3.1%, Tb PYK inh -1.0% and LmPK inh -8.5%.
`NC(=O)Cc1ccc(Nc2nnc(-c3ccccc3)c3ccccc23)cc1` gave Shiga inhibitor 11.9, RE007 growth inh 11.7%, CHX counter 10.3*, Giardia FBPA inh 3.3%, Tb PYK inh -1.5% and LmPK inh 0.9%.
For O=C(Nc1ccccc1-c1ccccc1)C1CCCCC1 the results were Shiga inhibitor -2.9, RE007 growth inh 15.1%, CHX counter -4.2, Giardia FBPA inh 5.7%, Tb PYK inh 3.4% and LmPK inh 8.7%.
For CCOc1ccc(N2C(=O)CC(Sc3n[nH]c(-c4ccccc4)n3)C2=O)cc1 (stereo not given) the results were Shiga inhibitor 7.2, RE007 growth inh inconclusive, CHX counter -3.1, Giardia FBPA inh -23.9%, Tb PYK inh -29.2% and LmPK inh 16.7%.
`O=C(NC(=S)N1CCN(c2ccc(F)cc2)CC1)c1ccccc1` gave RE007 growth inh 5.1% and Tb PYK inh -14.4%.
`O=C(Cc1ccccc1)Nc1ccc(NC(=O)c2ccco2)cc1Cl` gave Shiga inhibitor 31.8, RE007 growth inh -6.3%, CHX counter 11.8, Giardia FBPA inh 2.6%, Tb PYK inh 6.9% and LmPK inh -1.3%.
For COC(=O)c1sccc1NC(=O)Nc1cccc(OC)c1 the results were Shiga inhibitor 39.8*, RE007 growth inh 31.6µM*, CHX counter 45.3*, Tb PYK inh -22.2% and LmPK inh -16.7%.
For COc1ccc(N2CCN(S(=O)(=O)c3ccc(OC)c(-c4noc(C)n4)c3)CC2)cc1 the results were Shiga inhibitor -1.7, CHX counter -8.2 and Tb PYK inh 4.7%.
O=C(CSc1nc(=O)n(Cc2ccco2)c2c1CCC2)NCc1ccccc1Cl was read as Tb PYK inh 2.1%.

High-throughput results (PubChem)
